# PubChem BioAssay
# Calls of active or inactive are those of the source.
# Key:
# [1] = tested on: Human papillomavirus type 1a protein E7 (residues 44-93); assay: HPV1a E7 fragment binders on microarrays, primary screen, biochemical, small-molecule microarray, residues 44-93, 635 nm fluorescence (AID 1108); conditions: small-molecule microarray binding, fluorescence 635 nm; higher = more signal;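 note: E7 fragment applied at 1 µg/mL in TBST for 1 h at 4 C; score combines spot fluorescence with its signal to noise ratio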
# [2] = modulators of HCV replicon luciferase signal, primary screen, HCV replication inhibitor project, Huh7 cells, luciferase reporter (AID 1109); conditions: 48 h, higher = more signal;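 note: huh7 hepatoma cells harbouring a luciferase neomycin HCV replicon reporter; luciferase luminescence as measure of HCV replicon replication; test concentration not given here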
# [3] = biological target: Left-right determination factor 2 (Homo sapiens) (UniProt O00292); assay: LEFTY2 binders on small-molecule microarrays, primary screen, biochemical, small-molecule microarray, 635 nm fluorescence scan (AID 1110); conditions: LEFTY2 binding, higher = more signal
# Sequence of Left-right determination factor 2 (Homo sapiens) (O00292 whole entry, looked up): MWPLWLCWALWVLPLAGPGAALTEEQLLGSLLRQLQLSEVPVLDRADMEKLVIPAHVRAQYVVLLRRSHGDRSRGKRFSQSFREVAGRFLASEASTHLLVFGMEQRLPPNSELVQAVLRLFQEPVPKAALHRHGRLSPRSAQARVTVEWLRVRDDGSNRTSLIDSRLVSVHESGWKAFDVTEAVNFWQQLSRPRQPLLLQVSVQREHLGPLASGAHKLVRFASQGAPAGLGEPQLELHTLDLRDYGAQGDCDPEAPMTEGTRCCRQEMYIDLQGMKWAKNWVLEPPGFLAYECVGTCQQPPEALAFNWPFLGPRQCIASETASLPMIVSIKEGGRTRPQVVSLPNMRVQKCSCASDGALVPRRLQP
# [4] = biological target: Calmodulin-1 (Homo sapiens) (UniProt P0DP23); assay: CALM1 binders on microarrays, EGTA buffer, profiling panel, biochemical, small-molecule microarray, Cy5-labelled CALM1 (AID 1111); conditions: Cy5-CALM1 binding fluorescence, higher = more signal;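 note: labelled calmodulin applied in Tris saline Tween buffer holding calcium plus EGTA and DTT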
# [5] = biological target: Calmodulin-1 (Homo sapiens) (UniProt P0DP23); assay: calcium-bound CALM1 binders on microarrays, profiling panel, artefact control for SMM control-protein annotation, biochemical, small-molecule microarray, Cy5-labelled CALM1, plus calcium (AID 1112); conditions: Cy5-CALM1 binding fluorescence, higher = more signal;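 note: score merges spot fluorescence with signal to noise from triplicate slides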
# [6] = small-molecule microarray binders of probe aWnt5a, primary screen, biochemical, biotinylated probe, 635/667 nm fluorescence (AID 1113); conditions: higher = more signal;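 note: score merges 667 nm fluorescence intensity with signal-to-noise per printed feature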
# [7] = small-molecule microarray binders of probe aShh, primary screen, biochemical, biotinylated probe, 635/667 nm fluorescence (AID 1114); conditions: higher = more signal;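 note: probe is biotin-labelled aShh protein from a stem cell growth factor screen; measures binding of labelled protein to compounds printed on the slide; score merges feature fluorescence at 667 nm with signal-to-noise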
# [8] = small-molecule microarray binders of probe aNog, primary screen, biochemical, biotinylated probe, 635/667 nm fluorescence (AID 1115); conditions: higher = more signal;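 note: probe is biotinylated aNog protein used at 0.15 µg/mL for 1 h at 4 C; z-score combines 667 nm fluorescence of each spot with its signal to noise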
# [9] = biological target: Torsin-1A-interacting protein 1 (Homo sapiens) (UniProt Q5JTV8); assay: LAP1 binders from COS7 cell lysate, primary screen, small-molecule microarray, 635/667 nm fluorescence (AID 1116); conditions: COS7-hLAP1 lysate binding, 635 nm fluorescence, higher = more signal
# Sequence of Torsin-1A-interacting protein 1 (Homo sapiens) (Q5JTV8 whole entry, looked up): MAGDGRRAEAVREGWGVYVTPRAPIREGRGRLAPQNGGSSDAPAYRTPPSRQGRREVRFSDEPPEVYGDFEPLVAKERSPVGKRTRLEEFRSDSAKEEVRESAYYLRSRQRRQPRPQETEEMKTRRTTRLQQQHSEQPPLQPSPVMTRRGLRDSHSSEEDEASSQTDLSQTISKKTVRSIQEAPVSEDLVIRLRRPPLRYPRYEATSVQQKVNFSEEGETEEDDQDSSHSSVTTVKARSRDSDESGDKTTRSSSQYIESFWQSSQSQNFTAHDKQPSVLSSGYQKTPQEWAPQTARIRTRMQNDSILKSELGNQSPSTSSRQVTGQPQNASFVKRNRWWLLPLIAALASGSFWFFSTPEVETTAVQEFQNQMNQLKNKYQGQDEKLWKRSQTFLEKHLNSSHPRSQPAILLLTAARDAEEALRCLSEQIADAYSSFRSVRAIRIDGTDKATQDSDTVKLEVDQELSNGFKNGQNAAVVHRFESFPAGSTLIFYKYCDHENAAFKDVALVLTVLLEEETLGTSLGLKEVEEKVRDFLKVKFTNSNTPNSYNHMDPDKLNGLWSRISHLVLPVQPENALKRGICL
# [10] = biological target: Alpha-bungarotoxin (Bungarus multicinctus) (UniProt P60615); assay: alpha-bungarotoxin binders on microarray, profiling panel, artefact control for SMM control protein annotation, biochemical, small-molecule microarray, Alexa647 label, 635/667 nm fluorescence (AID 1117); conditions: alpha-BTX-A647 binding fluorescence, higher = more signal
# Sequence of Alpha-bungarotoxin (Bungarus multicinctus) (P60615 whole entry, looked up): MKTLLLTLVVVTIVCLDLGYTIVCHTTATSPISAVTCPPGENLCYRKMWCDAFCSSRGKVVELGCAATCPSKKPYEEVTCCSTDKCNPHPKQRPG
# [11] = biological target: Albumin (Bos taurus) (UniProt P02769); assay: bovine serum albumin binders on microarray, profiling panel, artefact control for SMM control protein annotation, biochemical, small-molecule microarray, Alexa647 label, 635/667 nm fluorescence (AID 1118); conditions: BSA-A647 binding, fluorescence 635 nm, higher = more signal;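 note: score merges 667 nm emission intensity and signal-to-noise per printed compound spot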
# Sequence of Albumin (Bos taurus) (P02769 whole entry, looked up): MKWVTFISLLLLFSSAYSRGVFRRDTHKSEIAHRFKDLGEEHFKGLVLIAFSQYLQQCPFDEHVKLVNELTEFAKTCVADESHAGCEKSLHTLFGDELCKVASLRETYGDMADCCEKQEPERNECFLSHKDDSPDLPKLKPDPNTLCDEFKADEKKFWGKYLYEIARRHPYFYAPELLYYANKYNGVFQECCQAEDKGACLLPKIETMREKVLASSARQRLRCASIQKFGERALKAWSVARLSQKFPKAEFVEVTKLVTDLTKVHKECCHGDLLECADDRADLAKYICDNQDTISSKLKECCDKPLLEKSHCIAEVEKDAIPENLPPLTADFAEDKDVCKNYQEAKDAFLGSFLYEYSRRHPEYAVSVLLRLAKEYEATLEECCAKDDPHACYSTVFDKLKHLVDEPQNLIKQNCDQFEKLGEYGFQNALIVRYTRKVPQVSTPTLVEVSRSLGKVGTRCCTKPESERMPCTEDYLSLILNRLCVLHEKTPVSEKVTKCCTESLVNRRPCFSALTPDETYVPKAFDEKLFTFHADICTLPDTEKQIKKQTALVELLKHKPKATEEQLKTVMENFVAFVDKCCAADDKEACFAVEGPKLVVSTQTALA
# [12] = small-molecule microarray binders of probe aXIP, primary screen, biochemical, NeuroSMM set, 635/667 nm fluorescence (AID 1119); conditions: higher = more signal, called active from +8 up or from −8 down;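 note: probe is the protein aXip251-270 applied at 1 µg/mL to compound-printed slides; binding of probe to printed compounds measured as 667 nm fluorescence plus signal to noise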
# [13] = small-molecule binders of probe aNOTCH3, primary screen, biochemical, small-molecule microarray, 635/667 nm fluorescence (AID 1120); conditions: higher = more signal;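 note: probe is a biotin-tagged antibody raised against NOTCH3 rather than NOTCH3 protein; score merges spot fluorescence near 667 nm with spot signal to noise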
# [14] = small-molecule binders of probe aNOTCH2, primary screen, biochemical, small-molecule microarray, 635/667 nm fluorescence (AID 1121); conditions: higher = more signal;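 note: score merges feature fluorescence read at 667 nm with its signal to noise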
# [15] = biological target: Carbonic anhydrase 2 (Homo sapiens) (UniProt P00918); assay: CAII small-molecule binders, profiling panel, biochemical, small-molecule microarray, Alexa647-labelled CAII (AID 1122); conditions: CAII-A647 binding fluorescence, higher = more signal
# [16] = COS7 lysate on small-molecule microarray, probe aHis, 635 nm (AID 1123); conditions: COS7 cell lysate, fluorescence, higher = more signal;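 note: z-score combines 667nm fluorescence intensity with signal-to-noise per printed compound spot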
# [17] = compound binding in COS7 lysate, probe aLAP1, primary screen, cell lysate, small-molecule microarray (AID 1124); conditions: probe aLAP1, fluorescence, higher = more signal;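 note: lysate comes from COS7 cells expressing LAP1 and is applied at 0.3 µg/mL; score merges spot fluorescence near 667 nm with signal-to-noise over triplicate slides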
# [18] = tested on: Sam68 (KHDRBS1); assay: Sam68 small-molecule binders, primary screen, biochemical, small-molecule microarray, 635 nm fluorescence (AID 1125); conditions: small-molecule microarray binding, higher = more signal;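 note: score merges 667 nm channel intensity with signal to noise over triplicate slides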
# [19] = tested on: Chordin-like protein 2 (CHRDL2); assay: CHRDL2 small-molecule binders, primary screen, biochemical, small-molecule microarray, 635 nm fluorescence (AID 1126); conditions: small-molecule microarray binding, fluorescence 635 nm; higher = more signal;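 note: printed compound slides probed with Chrdl2 protein at 4 µg/mL for 1 h at 4 C; score merges 667 nm emission intensity with signal to noise over three replicate slides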
# [20] = biological target: Concanavalin-A (Canavalia ensiformis) (UniProt P02866); assay: ConA small-molecule binders, primary screen, artefact control for SMM control protein annotation, biochemical, small-molecule microarray, Alexa647 label, 635 nm (AID 1127); conditions: ConA-A647 binding fluorescence, higher = more signal;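 note: z combines 667 nm emission intensity with signal-to-noise across three replicate slides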
# Sequence of Concanavalin-A (Canavalia ensiformis) (P02866 whole entry, looked up): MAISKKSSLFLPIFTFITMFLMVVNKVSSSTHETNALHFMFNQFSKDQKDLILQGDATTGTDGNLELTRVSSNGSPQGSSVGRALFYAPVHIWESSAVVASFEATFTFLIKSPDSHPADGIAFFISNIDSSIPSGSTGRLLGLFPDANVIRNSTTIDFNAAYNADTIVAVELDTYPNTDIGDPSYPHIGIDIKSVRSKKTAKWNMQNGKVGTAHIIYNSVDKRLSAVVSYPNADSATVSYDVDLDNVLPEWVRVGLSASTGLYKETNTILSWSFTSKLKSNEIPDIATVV
Compound,composite z-score [1],z-score [2],composite z-score [3],composite z-score [4],composite z-score [5],composite z-score [6],composite z-score [7],composite z-score [8],composite z-score [9],composite z-score [10],composite z-score [11],composite Z-score [12],composite z-score [13],composite z-score [14],composite z-score [15],composite z-score [16],composite z-score [17],composite z-score [18],composite z-score [19],composite z-score [20]
CO[C@H]1COC(=O)[C@H](C)NC(=O)CC=C[C@@H](C)[C@H](OC)COC(=O)[C@@H](OCc2ccccc2)C=C[C@@H]1C,-0.112,-0.339,0.591,-0.306,-1.32,-0.233,-0.279,0.0021,0.129,-0.233,-0.744,-0.0157 (inactive),-0.068,-0.0657,-0.722,-0.724,-0.198,-0.206,1.06,-0.909
C#CCCCON=C1C[C@@H](O)[C@@H](O)[C@@H]2[C@@H]3C(=O)N(c4ccc(F)cc4F)C(=O)[C@@H]3CC[C@@H]12,0.184,0.296,0.321,-0.212,-0.813,-0.197,-0.179,0.14,0.36,0.155,0.373,-0.302 (inactive),-0.113,-0.0569,-0.15,-0.366,0.202,0.428,0.217,0.505
CC(C)CON=C1C[C@@H](O)[C@@H](O)[C@@H]2[C@@H]3C(=O)N(C4CCCCC4)C(=O)[C@@H]3CC[C@@H]12,-0.991,-1.6,0.0528,-0.333,-0.558,-0.178,-0.279,-0.417,0.136,0.673,0.401,-0.0662 (inactive),-0.178,-0.177,0.389,1.73,-0.499,0.158,-0.329,1.01
C[C@@H]1CC[C@H]2C(=O)O[C@@H](COc3ccc(C(C)(C)C)cc3)CN2[C@@H]1c1ccc(Br)cc1,-0.631,-0.0485,-0.403,-0.121,0.578,-0.179,-0.289,0.105,-0.319,0,0.0192,-0.695 (inactive),-0.21,-0.14,-0.408,-0.0056,-0.239,-0.558,-0.614,-0.619
CO[C@H]1COC(=O)[C@@H]2CCCN2C(=O)CC=C[C@@H](C)[C@H](OC)COC(=O)[C@@H](OCc2ccccc2)C=C[C@@H]1C,-0.556,-0.389,1.04,-0.584,-1.15,-0.0882,-0.2,-0.408,0.0642,-0.178,-0.761,-1.04 (inactive),0.114,-0.115,-0.499,-0.756,-0.549,-0.11,1.33,-0.4
CCOC(=O)NN=C1C[C@@H](O)[C@@H](O)[C@@H]2[C@@H]3C(=O)N(C(C)(C)C)C(=O)[C@@H]3CC[C@H]12,0.217,-0.0742,0.481,-0.0749,-0.913,0.0068,0.108,-0.171,0.0059,-0.0211,-0.385,0.288 (inactive),0.0431,0.272,-0.257,-0.227,-0.207,0.129,0.743,0.383
COc1ccc(O[C@H]2C=C[C@@H](c3ccccc3)O[C@@H]2CON=C(C)CCC(=O)OC[C@H]2O[C@H](c3ccccc3)C=C[C@@H]2Oc2ccc(OC)cc2)cc1,-1.52,-1.15,-1.08,-0.63,-0.702,-0.176,-0.276,0.646,-1.17,-0.792,0.12,0.456 (inactive),-0.165,-0.123,-0.62,-1.14,-0.295,-2.54,-0.633,-0.652
C[C@@H]1CC[C@H]2C(=O)O[C@@H](Cc3ccccc3)CN2[C@H]1c1ccc(Br)cc1,0.712,0.166,0.276,0.134,0.216,-0.118,-0.221,-0.158,0.579,0.198,0.126,-0.358 (inactive),-0.0997,-0.106,0.512,0.871,0.912,1.06,0.227,0.266
C[C@@H](c1ccccc1)N1C(=O)[C@H]2[C@H]3[C@H](O)[C@H](O)CC(=NOCc4ccccc4)[C@H]3CC[C@H]2C1=O,1.43,0.547,0.491,0.209,-0.298,-0.0635,-0.0626,-0.425,0.826,0.571,0.437,-0.325 (inactive),-0.0288,-0.147,0.388,0.797,0.771,1.17,0.365,0.951
CCOC(=O)[C@H](CC(C)C)NC(=O)CCC1CC(OC(=O)NCc2ccc3c(c2)OCO3)CC2(CCCC(COC(=O)NCCCN3CCCC3=O)O2)O1 (stereo not given in full),1.26,-0.584,0.563,0.542,-0.348,-0.0519,-0.0073,-0.158,0.0469,0.758,-0.0359,-0.0273 (inactive),0.0196,-0.108,0.0039,0.659,0.178,1.33,0.325,1.08
CO[C@H](C1CCCCC1)[C@H](C)C=CCC(=O)OCCCc1ccccc1,-0.743,0.714,0.291,-0.376,-0.937,-0.0874,-0.366,-0.27,0.099,-0.051,-0.553,0.349 (inactive),-0.125,-0.0751,-0.3,-0.856,-0.133,-0.53,0.562,-0.394
